Source: PubChem (National Center for Advancing Translational Sciences (NCATS))
Hits are enriched below; roughly 7.4% of the tested compounds scored in any of these assays.
Rab9 prom act: qHTS Assay for Rab9 Promoter Activators; actives 2.8% (n = 320,000); Potency, µM (top dose mostly 9.22 µM), without a hit: at the top dose activation, negative = inhibition, actives largely listed as activators; Huh7 Rab9 promoter-luciferase reporter, luminescence, 24 h; also: % of control where 0% means no effect; nearly all actives have a fitted effect of over 60% in size
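Promoter activation is measured as luciferase luminescence in Huh7 cells stably transfected with a Rab9 promoter–luciferase construct, following 24 h compound exposure at 37 °C and 10 min reagent incubation at ambient temperature.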
ELG1 genotoxic: qHTS screen for small molecules that induce genotoxicity in human embryonic kidney (HEK293T) cells expressing luciferase-tagged ELG1; HEK293T ELG1-luciferase reporter, luminescence, 16 h; Potency, µM (top dose mostly 46 µM), for the others: top-dose activity change, positive = activation, actives largely listed as activators; actives 1.3% (n = 330,000); AID 504466, 2011; also: % of control where 0% means no effect; nearly all actives have a fitted effect of over 60% in size
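After overnight (16 hr) compound treatment at 37 °C, ELG1-luciferase HEK293T cells were lysed with ONE-Glo; luminescence quantified 30 min later at room temperature.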
SMN2 splice up: qHTS Assay for Enhancers of SMN2 Splice Variant Expression | actives 2.8% (n = 210,000) | Potency, µM (doses to about 46.1 µM), for the others: at the top dose activity change, positive = activation, hits mostly activators | AID 1458, 2008 | HEK293 SMN2-luciferase splicing reporter, luminescence, 30-36 h; also: % of control where 0% means no effect; nearly all actives have a fitted effect of over 55% in size
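HEK293 cells carry an SMN2 minigene-luciferase reporter in which exon 7 inclusion puts luciferase in frame. Cells were seeded at 2000 cells/well, attached for 10-12 hours, then exposed to compounds for 30-36 hours at 37C before ONE-Glo luminescence.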
FLuc counter: qHTS profiling assay for firefly luciferase inhibitor/activator using purifed enzyme and Km concentrations of substrates (counterscreen for miR-21 project); purified FLuc, Km substrates, luminescence inhibition; Luciferin 4-monooxygenase (Photinus pyralis), P08659; actives 6.9% (n = 360,000); Potency, µM (doses to about 57.5 µM), for inactives: at the top dose activity change, negative = inhibition, hits mostly inhibitors; AID 588342, 2011;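 also: plate controls were vehicle for no effect and reference inhibitor for full effect; nearly all actives have a fitted effect of over 55% in size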
Target sequence (P08659 whole entry, looked up): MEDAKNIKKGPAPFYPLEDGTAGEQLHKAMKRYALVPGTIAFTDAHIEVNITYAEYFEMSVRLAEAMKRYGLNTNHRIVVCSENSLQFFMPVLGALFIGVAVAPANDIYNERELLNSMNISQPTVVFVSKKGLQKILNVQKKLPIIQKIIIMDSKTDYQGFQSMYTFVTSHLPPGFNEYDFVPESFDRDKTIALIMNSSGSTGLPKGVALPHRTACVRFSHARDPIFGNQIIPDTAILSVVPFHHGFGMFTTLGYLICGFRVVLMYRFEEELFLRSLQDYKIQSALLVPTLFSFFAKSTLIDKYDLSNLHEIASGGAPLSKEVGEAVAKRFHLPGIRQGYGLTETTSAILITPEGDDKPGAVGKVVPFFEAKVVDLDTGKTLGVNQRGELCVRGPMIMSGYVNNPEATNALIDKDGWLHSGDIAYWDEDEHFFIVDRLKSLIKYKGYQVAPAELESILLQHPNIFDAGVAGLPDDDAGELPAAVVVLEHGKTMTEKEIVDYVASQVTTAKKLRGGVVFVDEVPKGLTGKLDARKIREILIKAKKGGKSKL
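Biochemical qHTS of compounds, final roughly 60 µM downward over six points, against 10 nM purified firefly luciferase using Km concentrations of substrates (10 uM D-luciferin, 10 uM ATP) in Tris acetate pH 7.5 buffer; luminescence output.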
NPC1 promoter act: qHTS Assay for NPC1 Promoter Activators; Potency, µM (highest dose often 9.22 µM), inactives show top-dose activation, usual class: activators; Huh7 NPC1 promoter luciferase reporter, 24 h; AID 485313, 2010; actives 2.4% (n = 320,000); also: % of control where 0% means no effect; nearly all actives have a fitted effect of over 60% in size
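Stably transfected Huh7 (NPC1 promoter→luciferase), 1500 cells/well in Opti-MEM + 10% FBS, 2 h settle, then compound 24 h at 37 °C. Luminescence after 10 min with Amplite reagent.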
Active calls of the source: *; u = inconclusive; x = not tested or not shown; [ ] = another dose, or the depositor's remark. Calls follow the shape of the dose curve; as a rule, active = well fitted curve in the direction sought with a large enough effect; inconclusive = small, poorly fitted or top-dose-only effect, or another doubt; inactive = no such curve, though single readings can be large; an effect the other way counts as inactive or inconclusive. Potency is read from the fitted curve at half-maximal effect.

SMILES	Rab9 prom act	ELG1 genotoxic	SMN2 splice up	FLuc counter	NPC1 promoter act
Cn1c(C(=O)NCC2CCCO2)cc2c(=O)[nH]c3ccccc3c21 (configuration not stated)	3%	1%	6%	9%	-7%
COc1ccc(C2=Nn3c(nnc3-c3cc(C)[nH]n3)SC2)cc1	-2%	21µM*	x	-1%	-8%
C/C(=N\NC(=O)c1cc(C)oc1C)c1ccc2c(c1)OCO2	u	11%	12%	u	18%
CCOC(=O)c1ccccc1NC(=O)NC(C)c1c(-n2cccc2)sc(C)c1C (configuration not stated)	x	x	-3%	-8%	x
Cc1ccc(OCc2ccc(Br)cc2)c([N+](=O)[O-])n1	1µM*	7.3µM*	10µM*	5.4µM*	2.2µM*
CN(CC(=O)Nc1ccc(Cl)c(C(F)(F)F)c1)C(=O)CCCNC(=O)c1ccc(Cl)cc1	5%	-2%	x	19µM*	13%
COc1ccccc1OCC(=O)Nc1ccccc1C(=O)Nc1cccc(C(=O)O)c1	6%	3%	x	u	-6%
CCOC(=O)c1cc2c(=O)n3ccccc3nc2n(C(C)C)c1=NC(=O)c1cc2ccccc2o1	x	x	10%	-3%	x
COCC(=O)n1nc(-c2ccc(C)cc2)nc1NCc1ccc(F)cc1	23%	18%	u	-18%	16%
Cc1ccc(NC(=O)CN2C(=O)COc3ccc(S(=O)(=O)N4CCCCC4)cc32)cc1N(C)C	x	x	x	1%	x
O=C(CSc1nc(=O)n(Cc2ccncc2)c2c1CCC2)Nc1cccc(F)c1	x	x	x	-5%	x
COc1ccccc1/C=C/C(=O)NC(=S)Nc1ccccn1	14%	23µM*	x	11µM*	u
CN(C(=O)C1CCC1C(=O)O)c1nc(-c2ccc(Cl)s2)cs1 (configuration not stated)	-2%	2%	x	u	4%
CCCn1c(CNc2ccc(Br)cc2)nc2ccccc21	28%	0%	-39%	17µM*	1%
COC(=O)c1ccc(N=NNc2cccc(Br)c2)cc1	1.3µM*	u	5µM*	7.6µM*	1.3µM*
CC(=O)Nc1ccc(NC(=O)CSc2nc(N)c(NC(=O)c3ccccc3F)c(=O)[nH]2)cc1	4%	6%	x	-18%	-2%
O=C(Nc1ccc(OC(F)F)c(Cl)c1)c1cccc(OC(F)F)c1	20%	-8%	-1%	19µM*	12%
COc1ccccc1CCC(=O)Oc1ccc(C#N)cc1OC	-3%	12%	x	21µM*	-3%
CC(=O)Oc1ccc(-c2nc(-c3cccnc3)no2)cc1	u	5.8µM*	u	6µM*	3.5µM*
CC(C)S(=O)(=O)c1csc(C(=O)Nc2ccc(F)cc2)c1N	0.56µM*	2.9µM*	x	6µM*	0.56µM*
CC1CCN(C(=O)c2[nH]cnc2C(=O)NCc2ccc(CNC(=O)OC(C)(C)C)cc2)CC1	-8%	-6%	x	4%	-1%
CCn1nc(NC(=O)c2ccncc2)c2cc3cc(C)ccc3nc21	1%	-3%	32µM*	17µM*	-1%
Cc1ccc2[nH]c3c(Cl)ncnc3c2c1	-3%	0%	x	-15%	-6%
COc1ccc(Br)cc1CN(C)C(=O)c1ccccc1OCc1c(C)noc1C	2%	-8%	x	-1%	-1%
CCOc1ccc2oc(C(=O)NNC(=O)c3ccccc3O)c(C)c2c1	16%	u	x	11µM*	21%
SMILES	Rab9 prom act	ELG1 genotoxic	SMN2 splice up	FLuc counter	NPC1 promoter act
Cc1cc(-c2nc(-c3ccncc3)no2)ccc1[N+](=O)[O-]	4µM*	u	x	4.8µM*	2.2µM*
Cc1ccc2oc(=O)c3cc(C(=O)N(Cc4ccccc4)C(C)C)sc3c2c1	x	x	-4%	5%	x
O=C(OCC(=O)c1ccc[nH]1)c1ccc(Cl)c(Cl)c1	x	-2%	x	x	x
O=C1c2ccccc2NC(c2ccc(Br)o2)N1O (configuration not stated)	17%	11%	x	-30%	20%
Cc1cccc(C(=O)OC(C)CN2C(C)CCCC2C)c1 (configuration not stated)	-10%	-2%	x	-2%	0%
Cc1ccc(Nc2nc(C)cs2)cc1	u	21µM*	8.9µM*	13µM*	u
COc1cc(/C=N/Nc2ccccc2C(F)(F)F)ccc1O	u	18%	x	13µM*	10%
CC(C)NC(=S)NC(=O)c1ccc(Cl)cc1Cl	1%	1%	0%[1.84 µM]	-18%	0%
CN(CC(=O)Nc1ccc(Br)cc1)S(=O)(=O)c1cccc2nsnc12	x	x	-25%	-4%	x
CCC1SC(=Nc2cccc(C)c2)NC1=O (configuration not stated)	0%	3%	x	-9%	0%
Cc1ccc(C2=Nc3ccccc3N(CC(=O)NCc3ccccc3Cl)C(=O)C2)cc1C	x	x	x	9.5µM*	x
CC1=CC2=NC(=O)CC(C)(C(=O)N(CC(=O)NC3CCCC3)Cc3ccccc3)N2C=C1 (configuration not stated)	10%	-1%	x	1%	2%
CCOC(=O)c1c(C)[nH]c(C)c1S(=O)(=O)N1CCC(C(=O)NCc2cccc(C)c2)CC1	x	x	x	-7%	x
Cc1csc(NC(=O)c2cc(C)oc2C)n1	u	12%	58%	21µM*	u
CCOc1ccc(CCNC(=O)c2ccc(CS(=O)Cc3ccccc3Cl)o2)cc1 (configuration not stated)	8%	-7%	x	24µM*	13%
N#Cc1cn(-c2ccccc2)nc1-c1ccc2c(c1)OCCO2	4µM*	u	14µM*	-12%[2.3 µM]	u
CCOc1cc(C(=O)OCC(=O)c2cc(C)n(CC3CCCO3)c2C)ccc1OCC(=O)N1CCOCC1 (configuration not stated)	19%	3%	x	u	12%
Cc1ccc(-c2cc(C(=O)NCc3cnn(C)c3)c3cc(Br)ccc3n2)cc1	24%	u	-3%	1.1µM*	4%
Cc1ccc(/C=C(\C#N)C(=O)Nc2cccc(C)n2)cc1	-2%	-3%	x	2.4µM*	4%
Cc1ccc(-c2nc3ccccn3c2NCc2ccc3c(c2)OCO3)cc1	u	3%	u	12µM*	u
COCc1c(C(=O)N2CCc3ccccc32)oc2ccccc12	3%	3%	x	u	-23%
Fc1ccc(COc2ccc(-c3nnco3)cc2)c(Cl)c1	u	25%	x	u	25%
Cc1ccc(-c2cc(N)n(Cc3ccc(Cl)cc3)n2)cc1	-16%	-4%	-47%	u	-14%
CC(C)c1ccc2oc(-c3ccc(N)cc3)nc2c1	0.56µM*	u	x	0.19µM*	0.56µM*
